# According to PubChem BioAssay:
# Columns and labels:
# [1] = test system: Human papillomavirus type 1a protein E7 (residues 44-93); assay: HPV1a E7 fragment binders on microarrays, primary screen, biochemical, small-molecule microarray, residues 44-93, 635 nm fluorescence (AID 1108); conditions: small-molecule microarray binding, fluorescence 635 nm; higher = more signal;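 also: E7 fragment applied at 1 µg/mL in TBST for 1 h at 4 C; score combines spot fluorescence with its signal to noise ratio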
# [2] = modulators of HCV replicon luciferase signal, primary screen, HCV replication inhibitor project, Huh7 cells, luciferase reporter (AID 1109); conditions: 48 h, higher = more signal;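 also: huh7 hepatoma cells harbouring a luciferase neomycin HCV replicon reporter; luciferase luminescence as measure of HCV replicon replication; test concentration not given here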
# [3] = molecular target: Left-right determination factor 2 (Homo sapiens) (UniProt O00292); assay: LEFTY2 binders on small-molecule microarrays, primary screen, biochemical, small-molecule microarray, 635 nm fluorescence scan (AID 1110); conditions: LEFTY2 binding, higher = more signal
# Chain of Left-right determination factor 2 (Homo sapiens) (O00292 whole entry, looked up): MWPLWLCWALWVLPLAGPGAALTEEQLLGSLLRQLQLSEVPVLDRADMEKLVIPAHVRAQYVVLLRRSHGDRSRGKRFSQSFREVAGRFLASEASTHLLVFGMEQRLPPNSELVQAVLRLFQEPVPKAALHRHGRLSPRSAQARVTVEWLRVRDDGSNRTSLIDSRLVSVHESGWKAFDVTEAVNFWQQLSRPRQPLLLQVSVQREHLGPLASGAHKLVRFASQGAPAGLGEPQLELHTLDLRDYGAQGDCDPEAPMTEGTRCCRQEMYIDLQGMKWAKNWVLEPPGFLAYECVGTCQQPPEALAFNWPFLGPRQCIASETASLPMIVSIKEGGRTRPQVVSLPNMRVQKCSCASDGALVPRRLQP
# [4] = molecular target: Calmodulin-1 (Homo sapiens) (UniProt P0DP23); assay: CALM1 binders on microarrays, EGTA buffer, profiling panel, biochemical, small-molecule microarray, Cy5-labelled CALM1 (AID 1111); conditions: Cy5-CALM1 binding fluorescence, higher = more signal;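 also: labelled calmodulin applied in Tris saline Tween buffer holding calcium plus EGTA and DTT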
# [5] = molecular target: Calmodulin-1 (Homo sapiens) (UniProt P0DP23); assay: calcium-bound CALM1 binders on microarrays, profiling panel, artefact control for SMM control-protein annotation, biochemical, small-molecule microarray, Cy5-labelled CALM1, plus calcium (AID 1112); conditions: Cy5-CALM1 binding fluorescence, higher = more signal;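 also: score merges spot fluorescence with signal to noise from triplicate slides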
# [6] = small-molecule microarray binders of probe aWnt5a, primary screen, biochemical, biotinylated probe, 635/667 nm fluorescence (AID 1113); conditions: higher = more signal;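 also: score merges 667 nm fluorescence intensity with signal-to-noise per printed feature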
# [7] = small-molecule microarray binders of probe aShh, primary screen, biochemical, biotinylated probe, 635/667 nm fluorescence (AID 1114); conditions: higher = more signal;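 also: probe is biotin-labelled aShh protein from a stem cell growth factor screen; measures binding of labelled protein to compounds printed on the slide; score merges feature fluorescence at 667 nm with signal-to-noise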
# [8] = small-molecule microarray binders of probe aNog, primary screen, biochemical, biotinylated probe, 635/667 nm fluorescence (AID 1115); conditions: higher = more signal;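 also: probe is biotinylated aNog protein used at 0.15 µg/mL for 1 h at 4 C; z-score combines 667 nm fluorescence of each spot with its signal to noise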
# [9] = molecular target: Torsin-1A-interacting protein 1 (Homo sapiens) (UniProt Q5JTV8); assay: LAP1 binders from COS7 cell lysate, primary screen, small-molecule microarray, 635/667 nm fluorescence (AID 1116); conditions: COS7-hLAP1 lysate binding, 635 nm fluorescence, higher = more signal
# Chain of Torsin-1A-interacting protein 1 (Homo sapiens) (Q5JTV8 whole entry, looked up): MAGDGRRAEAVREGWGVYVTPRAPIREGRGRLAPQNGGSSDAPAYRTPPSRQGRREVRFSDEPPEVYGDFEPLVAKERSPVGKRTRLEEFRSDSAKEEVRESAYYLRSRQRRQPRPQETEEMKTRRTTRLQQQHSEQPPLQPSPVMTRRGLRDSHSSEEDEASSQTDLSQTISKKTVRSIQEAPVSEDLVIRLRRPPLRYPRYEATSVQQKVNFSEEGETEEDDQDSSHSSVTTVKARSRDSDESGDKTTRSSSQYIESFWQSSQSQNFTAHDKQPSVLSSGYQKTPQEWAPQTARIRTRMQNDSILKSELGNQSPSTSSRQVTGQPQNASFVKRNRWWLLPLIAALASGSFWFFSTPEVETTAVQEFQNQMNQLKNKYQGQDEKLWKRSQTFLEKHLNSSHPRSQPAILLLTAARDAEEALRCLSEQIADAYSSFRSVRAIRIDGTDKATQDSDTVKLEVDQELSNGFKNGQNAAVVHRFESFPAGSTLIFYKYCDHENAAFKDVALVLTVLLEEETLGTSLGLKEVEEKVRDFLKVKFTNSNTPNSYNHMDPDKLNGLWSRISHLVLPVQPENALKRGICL
# [10] = molecular target: Alpha-bungarotoxin (Bungarus multicinctus) (UniProt P60615); assay: alpha-bungarotoxin binders on microarray, profiling panel, artefact control for SMM control protein annotation, biochemical, small-molecule microarray, Alexa647 label, 635/667 nm fluorescence (AID 1117); conditions: alpha-BTX-A647 binding fluorescence, higher = more signal
# Chain of Alpha-bungarotoxin (Bungarus multicinctus) (P60615 whole entry, looked up): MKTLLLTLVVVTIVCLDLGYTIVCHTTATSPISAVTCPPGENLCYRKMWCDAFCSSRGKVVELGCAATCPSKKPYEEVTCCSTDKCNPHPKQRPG
SMILES,composite z-score [1],z-score [2],composite z-score [3],composite z-score [4],composite z-score [5],composite z-score [6],composite z-score [7],composite z-score [8],composite z-score [9],composite z-score [10]
COCCOC(=O)N1C(=O)[C@@]2(c3ccccc31)[C@H](C(=O)N1CCN(c3ncccn3)CC1)[C@H]1C(=O)O[C@H](c3ccccc3)[C@H](c3ccccc3)N1[C@@H]2c1ccc(OCCO)cc1,1.41,-1.42,0.708,0.89,0.316,-0.0944,0.0639,0.612,1.03,1.11
Cc1ccc(S[C@]2(C(=O)NCC(F)(F)F)CC(=O)N(Cc3ccccc3)[C@@H]2c2ccc(CO)cc2)cc1,-0.341,-1.54,-1.73,-0.23,0.526,-0.169,-0.268,-0.186,0.122,-0.0421
C[C@]1(C(=O)O)c2ccccc2C(=O)N(Cc2ccccc2)[C@H]1c1ccc(CO)cc1,-0.633,-0.413,-2.19,0.139,1.2,-0.204,-0.291,0.562,-0.0514,-1.04
CCCCC(CC)C(O)C1C=CC2C(=O)N(c3ccccc3)C(=O)C2N1Nc1ccc([N+](=O)[O-])cc1 (stereo not given),1.37,-0.127,0.362,1.68,-0.371,-0.0519,-0.258,-0.623,0.513,1.27
COc1ccc(NN2C(C(O)c3ccccn3)C=CC3C(=O)N(C4CCCCC4)C(=O)C32)cc1 (stereo not given),1.41,-0.602,-0.188,1.58,0.37,0.0391,0.0875,1.17,0.766,0.887
O=C1OCCC=C[C@H]2OC34C=CCN(c5ccc(Cl)cc5)C(=O)[C@H]3N(CCCCCO)C(=O)[C@@H]4C12 (stereo not given in full),-0.357,0.312,-0.639,-0.262,-0.137,-0.0512,-0.0769,0.496,0.681,-0.702
COc1cc2c(cc1OC)CN(C(=O)[C@@H]1[C@H]3C(=O)O[C@H](c4ccccc4)[C@H](c4ccccc4)N3[C@H](c3ccccc3OCCO)[C@@]13C(=O)Nc1ccc(C#CC4(O)CCCCCC4)cc13)CC2,1.35,-2.18,0.246,0.545,0.222,-0.0685,0.0048,0.151,1.34,1.56
COc1ccc(CCNC(=O)[C@@]2(Sc3ccc(C)cc3)CC(=O)N(Cc3cc(C(F)(F)F)cc(C(F)(F)F)c3)[C@@H]2c2ccc(CO)cc2I)cc1,1.27,-1.89,-1.07,0.435,-0.45,-0.0869,0.23,-0.0592,0.282,1.73
CCOC(=O)C1=CC[C@@H](c2ccccc2)N(S(=O)(=O)c2ccc(C)cc2)C1,0.493,-2.23,-0.0161,-0.11,-0.374,-0.0459,0.485,0.005,0.127,0.329
[N-]=[N+]=Nc1ccccc1C[C@]1(C(=O)NCc2ccccc2)N=C(c2ccc(OCCCO)cc2)O[C@H]1c1ccccc1,1.08,-1.58,-0.397,2.03,0.848,0.0357,0.28,1.85,1.39,1.77
CCCCN1CC=CC23O[C@@H]4C=CCOC(=O)[C@@H]4[C@H]2C(=O)N(CCCO)[C@@H]3C1=O (stereo not given in full),0.409,-0.352,-0.997,-0.125,0.423,-0.202,-0.138,-0.168,-0.363,-1.34
O=C1O[C@@H](c2ccccc2)[C@@H](c2ccccc2)N2[C@@H](c3ccccc3OCCO)[C@]3(C(=O)Nc4ccc(C#CCCO)cc43)[C@@H](C(=O)Nc3nc4ccccc4s3)[C@H]12,-0.503,-2.12,1.02,1.7,0.64,-0.0572,-0.289,-0.523,0.326,1.82
COc1ccc(C(O)C2C=CC3C(=O)N(C)C(=O)C3N2N2CCCCC2)cc1 (stereo not given),0.069,0.633,0.108,0.204,0.3,0.1,0.457,1.07,2.36,0.55
CC(C)C(O)C1C=CC2C(=O)N(C)C(=O)C2N1Nc1ccccc1 (stereo not given),0.0819,0.247,0.163,0.774,-0.473,0.175,0.679,1.66,2.27,1.25
CC(C)C(=C=CC[C@H](O)c1ccc(OCCO)cc1)C[C@H](O)c1cc(Cl)cc(Cl)c1O,0.927,-1.57,0.437,-0.0205,0.134,-0.0125,0.191,0.205,0.413,1.44
CC(C)(C)OC(=O)CC[C@@]1(C(=O)O)N=C(c2ccc(OCCCO)cc2)O[C@@H]1c1ccccc1CN=[N+]=[N-],1.31,-2.21,-0.677,1.33,1.09,0.145,0.218,-0.1,1.24,2.78
Cc1ccc(C(C)CC(O)C2C=CC3C(=O)N(c4ccccc4)C(=O)C3N2Nc2ccc(C(C)C)cc2)o1 (stereo not given),1.33,1.02,-0.0337,2.35,1.01,0.14,-0.043,0.0485,0.801,1.64
Cc1ccc(F)cc1S(=O)(=O)N[C@@H]1CCN(Cc2ccc(Oc3ccccc3)cc2)C1,-1.39,-3.67,0.74,-1.08,-0.466,-0.147,-0.195,-0.388,-0.104,0.471
COCCOC(=O)N1C(=O)[C@@]2(c3ccccc31)[C@H](c1ccc(OCCO)cc1)N1[C@H](c3ccccc3)[C@H](c3ccccc3)OC(=O)[C@H]1[C@@H]2C(=O)Nc1nc2ccccc2s1,1.34,-1.33,0.492,1.68,0.397,0.0431,-0.0769,0.516,0.903,1.13
C[C@H]1C2=C3C(CC[C@H]4C(OCc5ccc(F)cc5C(F)(F)F)OC[C@](C)([C@@H]34)N(C(=O)OC(C)(C)C)C2)C2COC(=O)OCC21 (stereo not given in full),1.35,-1.84,-0.431,2.39,1.06,0.0232,0.26,-0.701,0.908,0.771
